Outcome and AC50 data for nine molecules are collected here from PubChem BioAssay (EPA / NIEHS).

A word on the AC50: it is the midpoint of the concentration-response curve, whichever way the signal moves.

Results filed as inconclusive are left out. The source made the active and inactive calls. The calls were made as follows, unless noted: active = hit-call score of the fitted dose curve at least 0.9, where 1 is the maximum; inactive = score below 0.9.

Experiment [1] concerns the target Nuclear respiratory factor 1 (Homo sapiens) (UniProt Q16656). The experiment in a line: ATG_NRF1_CIS: Attagene CIS-FACTORIAL HepG2 Assay for human Nuclear Respiratory Factor 1 (NRF1) Orphan Gene (AID 2282987). The following applies: HepG2 NRF1 cis-element reporter, Attagene multiplex; actives raise or lower the signal. The method, boiled down: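 Endogenous NRF1-driven reporter transcription measured in transiently transfected human HepG2 liver cells. Readout: reporter mRNA by RT-PCR and capillary electrophoresis with fluorescence detection, 24 h post-dosing. Gain or loss of signal fitted relative to DMSO baseline.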

Experiment [2] can be described thus: ATG_NFI_CIS: Attagene CIS-FACTORIAL HepG2 Assay for human Nuclear Factor I (NFI) (AID 2282989). The following applies: HepG2 cis-regulatory reporter, NFI response element transcription; actives raise or lower the signal. The gist of the method: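 Multiplexed cis-reporter system in human HepG2 cells reports native TF activity as reporter mRNA induction 24 h post-dose. Fragments labelled with 6-FAM, HpaI-digested and resolved by capillary electrophoresis; activity fitted both directions versus DMSO.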

The target of experiment [3] is Myc proto-oncogene protein (Homo sapiens) (UniProt P01106). The experiment in a line: ATG_Myc_CIS: Attagene CIS-FACTORIAL HepG2 Assay for human Myelocytomatosis (Myc) Proto-Oncogene Transcription Factor (AID 2282990). The following applies: HepG2, Attagene cis-reporter transcription factor activity; actives raise or lower the signal. The gist of the method: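 Read-out: fluorescent reporter mRNA fragments resolved by capillary electrophoresis after RT-PCR. Human HepG2 liver cells carried transfected cis-element reporter units and were dosed for 24 h. Gain or loss of signal fitted relative to DMSO baseline.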

A short description of experiment [4]: ATG_NF_kB_CIS: Attagene CIS-FACTORIAL HepG2 Assay for human Nuclear Factor Kappa B (NF-kB) (AID 2282991). The following applies: HepG2 Attagene cis-factorial NF-kB reporter mRNA; actives raise or lower the signal. The gist of the method:
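Read-out: reporter transcript levels quantified by RT-PCR plus capillary electrophoresis of 6-FAM-labelled, HpaI-cut fragments. Transfected HepG2 cells, 24 h compound exposure, endogenous NF-kB-driven cis element; gain or loss scored versus DMSO.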

The nature of experiment [5]: ATG_NRF2_ARE_CIS: Attagene CIS-FACTORIAL HepG2 Assay for human Nuclear Factor Erythroid 2 Related Factor 2 (NFR2) response to Antioxidant Response Elements (ARE) (AID 2282992). The following applies: HepG2 Attagene ARE/NRF2 reporter, transcription factor activity; actives raise or lower the signal. The method, boiled down:
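Cis-factorial assay: transfected HepG2 reporter library, 24 h dosing, mRNA readout via RT-PCR/CE; DMSO-referenced bidirectional analysis.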

A short description of experiment [6]: ATG_Oct_MLP_CIS: Attagene CIS-FACTORIAL HepG2 Assay for human Octamer-Binding Transcription Factor (Oct) (AID 2282993). The following applies: HepG2 Attagene cis-factorial Oct reporter, mRNA; actives raise or lower the signal. The method, boiled down:
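After 24 h compound exposure, transfected HepG2 cells were lysed for total RNA; reporter-specific cDNA was PCR-amplified, fluorescently labelled and sized by capillary electrophoresis. Bidirectional curve fitting used DMSO as baseline.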

Experiment [7] addresses Cellular tumor antigen p53 (Homo sapiens) (UniProt P04637). The experiment in a line: ATG_p53_CIS: Attagene CIS-FACTORIAL HepG2 Assay for human p53 Transcription Factor (AID 2282994). The following applies: HepG2 p53 cis-element reporter, Attagene mRNA; actives raise or lower the signal. The method, boiled down: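 Using HepG2 hepatoma cells carrying cis-acting multiplexed reporters, mRNA induction is detected after a 24 h exposure. Gain- and loss-of-signal responses are fitted relative to DMSO-treated cells.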

In experiment [8] the target is human Peroxisome Proliferator-activated Receptor alpha (PPARa), PPARA (gene 5465) (UniProt Q07869). The experiment in a line: ATG_PPARa_TRANS: Attagene TRANS-FACTORIAL HepG2 Assay for human Peroxisome Proliferator-activated Receptor alpha (PPARa) (AID 2283001; active = hit-call score of the fitted dose curve at least 0.9, where 1 is the maximum;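 as to AC50: potency for gain of reporter signal over DMSO so agonist or activator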). The method, boiled down: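 Measures transcriptional activity of an exogenous chimeric PPARa-Gal4 protein in transiently transfected HepG2 cells after 24 h dosing. Reporter mRNA quantified via RT-PCR and capillary electrophoresis; DMSO served as negative control.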

Experiment [9] deals with human Peroxisome Proliferator-activated Receptor delta (PPARd), PPARD (gene 5467) (UniProt Q03181). The experiment in a line: ATG_PPARd_TRANS: Attagene TRANS-FACTORIAL HepG2 Assay for human Peroxisome Proliferator-activated Receptor delta (PPARd) (AID 2283002; active = hit-call score of the fitted dose curve at least 0.9, where 1 is the maximum). The gist of the method: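 Read-out: reporter mRNA induction, quantified by fluorescent RT-PCR products resolved by capillary electrophoresis. Human HepG2 liver cells carried transiently transfected Gal4-UAS reporter constructs with chimeric NR-Gal4 fusions. Cells were dosed for 24 h; DMSO served as baseline.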

The target in experiment [10] is human Retinoic Acid Receptor beta (RARb), RARB (gene 5915) (UniProt P10826). The experiment in a line: ATG_RARb_TRANS: Attagene TRANS-FACTORIAL HepG2 Assay for human Retinoic Acid Receptor beta (AID 2283004; active = hit-call score of the fitted dose curve at least 0.9, where 1 is the maximum). The method, boiled down: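 Transient transfection of HepG2 with multiple reporter units → chemical dosing, 24 h → total RNA isolation → RT with oligo(dT) → reporter-specific PCR, 6-FAM primer extension, HpaI digest → capillary electrophoresis. Positive direction vs DMSO control.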

In experiment [11] the target is Retinoic acid receptor alpha (Homo sapiens) (UniProt P10276). The experiment in a line: ATG_RARa_TRANS: Attagene TRANS-FACTORIAL HepG2 Assay for human Retinoic Acid Receptor alpha (RARa) (AID 2283005; active = hit-call score of the fitted dose curve at least 0.9, where 1 is the maximum). The gist of the method: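 HepG2 transiently transfected with multiplex GAL4-UAS reporter units including a human RARa–GAL4 chimera; 24 h compound exposure. Reporter mRNA quantified by RT-PCR, 6-FAM labeling and capillary electrophoresis; gain of signal versus DMSO.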

The target in experiment [12] is Peroxisome proliferator-activated receptor gamma (Homo sapiens) (UniProt P37231). The experiment in a line: ATG_PPARg_TRANS: Attagene TRANS-FACTORIAL HepG2 Assay for human Peroxisome Proliferator-activated Receptor-gamma (PPARg) (AID 2283007; active = hit-call score of the fitted dose curve at least 0.9, where 1 is the maximum). The method, boiled down:
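Read-out: reporter mRNA induction, detected by fluorescence after RT-PCR and capillary electrophoresis. Transiently transfected human HepG2 liver cells carrying a chimeric NR-Gal4 construct were dosed for 24 h; activity was fitted upward relative to DMSO.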

Experiment [13] concerns the target Nuclear receptor subfamily 1 group I member 2 (Homo sapiens) (UniProt O75469). The experiment in a line: ATG_PXR_TRANS: Attagene TRANS-FACTORIAL HepG2 Assay for human Pregnane X Receptor (PXR) (AID 2283008; active = hit-call score of the fitted dose curve at least 0.9, where 1 is the maximum). The method, boiled down:
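Fluorescence intensity of FAM-labelled, HpaI-digested reporter amplicons, separated by capillary electrophoresis, quantifies induction. HepG2 cells with PXR-Gal4 trans-reporter system were exposed 24 h; DMSO defines baseline.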

For experiment [14], the target named is human Retinoic Acid Receptor gamma (RARg), RARG (gene 5916) (UniProt P13631). The experiment in a line: ATG_RARg_TRANS: Attagene TRANS-FACTORIAL HepG2 Assay for human Retinoic Acid Receptor gamma (RARg) (AID 2283009; active = hit-call score of the fitted dose curve at least 0.9, where 1 is the maximum). The method, boiled down:
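HepG2 cells transiently transfected with multiplexed reporter units expressing chimeric RARg-GAL4 and GAL4-UAS-driven reporters; 24 h compound exposure. Reporter mRNA quantified by RT-PCR with fluorescent labelling and capillary electrophoresis; gain-of-signal fitted relative to DMSO baseline.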

Experiment [15] can be described thus: BSK_3C_TissueFactor: BioMAP Diversity Plus: 3C Assay for Tissue Factor Biomarker Activity (AID 2282997). The following applies: BioMAP 3C HUVEC, tissue factor biomarker readout; actives raise or lower the signal. The method, boiled down:
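ELISA read-out of Tissue Factor levels on human umbilical vein endothelium collected 24 h after chemical dosing. Gain or loss of signal was fitted relative to DMSO.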

Experiment [16] can be described thus: BSK_3C_VCAM1: BioMAP Diversity Plus: 3C Assay for Vascular cell adhesion molecule 1 (VCAM1) Biomarker Activity (AID 2282999). The following applies: BioMAP 3C HUVEC, VCAM1 ELISA, cytokine-stimulated; actives raise or lower the signal. The gist of the method: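 Human umbilical vein endothelial cells (3C system), biomarker read by ELISA 24 h after dosing; bidirectional fit against DMSO baseline. Cytotoxicity tracked by SRB total-protein staining in parallel cultures at biomarker time.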
(An ELISA detects its analyte on a solid surface through an enzyme-linked reagent.)

The nature of experiment [17]: BSK_4H_Eotaxin3: BioMAP Diversity Plus: 4H Assay for Eotaxin 3 Biomarker Activity (AID 2283000).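 Also: CCL26 protein level quantified by ELISA in parallel with SRB cytotoxicity check.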 The following applies: primary human endothelial cells (HUVEC); actives raise or lower the signal. The gist of the method: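 Chemicals were added to human umbilical vein endothelium cultures, and Eotaxin-3 was quantified by ELISA at 24 h. Values were derived by bidirectional fitting with DMSO serving as negative control and activity baseline.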

Read-out in experiment [18]: Intercellular Adhesion Molecule 1 (ICAM1), ICAM1 (gene 3383)
The experiment in a line: BSK_3C_ICAM1: BioMAP Diversity Plus: 3C Assay for Intercellular Adhesion Molecule 1 (ICAM1) Biomarker Activity (AID 2283003). The following applies: primary human endothelial cells (HUVEC); actives raise or lower the signal. The method, boiled down:
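Primary human umbilical vein endothelial cells in the BioMAP 3C system were exposed to chemicals for 24 h, then ICAM-1 was quantified by ELISA. Activity was fitted bidirectionally against the DMSO negative control baseline.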

The nature of experiment [19]: BSK_3C_Proliferation: Cell Proliferation Assessment in the BioMAP Diversity Plus: 3C Assay (AID 2283006). The following applies: primary human endothelial cells (HUVEC). The method, boiled down: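 Human umbilical vein endothelial cells were grown sub-confluent and exposed to chemical for 48 h, then fixed with 10% TCA and stained with 0.1% sulforhodamine B; absorbance at 560 nm gave relative cell number, fitted bidirectionally against DMSO baseline.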

Chain of human Peroxisome Proliferator-activated Receptor alpha (PPARa), PPARA (gene 5465) (Q07869 whole entry, looked up, the tested form may be a part): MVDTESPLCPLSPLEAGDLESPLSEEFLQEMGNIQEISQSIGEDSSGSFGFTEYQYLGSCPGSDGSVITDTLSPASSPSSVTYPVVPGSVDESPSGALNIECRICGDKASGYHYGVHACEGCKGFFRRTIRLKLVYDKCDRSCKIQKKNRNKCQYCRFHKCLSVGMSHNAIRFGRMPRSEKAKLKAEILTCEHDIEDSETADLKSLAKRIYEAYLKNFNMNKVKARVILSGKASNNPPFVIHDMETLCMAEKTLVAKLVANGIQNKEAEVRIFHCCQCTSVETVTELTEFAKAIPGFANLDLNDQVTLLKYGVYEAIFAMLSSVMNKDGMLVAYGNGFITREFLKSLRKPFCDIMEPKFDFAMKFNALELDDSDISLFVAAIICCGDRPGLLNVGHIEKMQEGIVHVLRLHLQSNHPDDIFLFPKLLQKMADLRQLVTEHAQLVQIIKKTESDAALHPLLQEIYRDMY
Chain of Cellular tumor antigen p53 (Homo sapiens) (P04637 whole entry, looked up): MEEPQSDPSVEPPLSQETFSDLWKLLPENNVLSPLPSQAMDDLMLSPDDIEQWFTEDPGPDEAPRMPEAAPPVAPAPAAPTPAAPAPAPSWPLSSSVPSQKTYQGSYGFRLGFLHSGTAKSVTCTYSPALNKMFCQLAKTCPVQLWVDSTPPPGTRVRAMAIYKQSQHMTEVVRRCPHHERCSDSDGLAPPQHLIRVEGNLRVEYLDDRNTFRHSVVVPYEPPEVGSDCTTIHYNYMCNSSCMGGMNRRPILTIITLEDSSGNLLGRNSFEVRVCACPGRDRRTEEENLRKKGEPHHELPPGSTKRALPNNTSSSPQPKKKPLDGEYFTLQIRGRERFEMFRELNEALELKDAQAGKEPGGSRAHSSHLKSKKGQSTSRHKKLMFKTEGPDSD
Chain of Nuclear respiratory factor 1 (Homo sapiens) (Q16656 whole entry, looked up): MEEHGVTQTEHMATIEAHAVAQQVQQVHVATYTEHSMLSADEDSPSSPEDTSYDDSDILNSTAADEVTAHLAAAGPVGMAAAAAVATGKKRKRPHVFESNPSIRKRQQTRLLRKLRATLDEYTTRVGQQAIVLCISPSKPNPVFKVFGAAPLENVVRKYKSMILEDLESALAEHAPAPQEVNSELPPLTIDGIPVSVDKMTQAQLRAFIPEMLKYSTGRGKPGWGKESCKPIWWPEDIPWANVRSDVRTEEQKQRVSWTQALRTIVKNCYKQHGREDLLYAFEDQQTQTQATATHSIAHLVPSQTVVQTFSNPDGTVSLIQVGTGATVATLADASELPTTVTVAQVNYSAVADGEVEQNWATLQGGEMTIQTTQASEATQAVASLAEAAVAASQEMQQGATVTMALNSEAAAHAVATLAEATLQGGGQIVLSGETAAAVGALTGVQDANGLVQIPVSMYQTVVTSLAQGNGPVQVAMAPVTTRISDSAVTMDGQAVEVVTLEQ
Chain of Peroxisome proliferator-activated receptor gamma (Homo sapiens) (P37231 whole entry, looked up, the tested form may be a part): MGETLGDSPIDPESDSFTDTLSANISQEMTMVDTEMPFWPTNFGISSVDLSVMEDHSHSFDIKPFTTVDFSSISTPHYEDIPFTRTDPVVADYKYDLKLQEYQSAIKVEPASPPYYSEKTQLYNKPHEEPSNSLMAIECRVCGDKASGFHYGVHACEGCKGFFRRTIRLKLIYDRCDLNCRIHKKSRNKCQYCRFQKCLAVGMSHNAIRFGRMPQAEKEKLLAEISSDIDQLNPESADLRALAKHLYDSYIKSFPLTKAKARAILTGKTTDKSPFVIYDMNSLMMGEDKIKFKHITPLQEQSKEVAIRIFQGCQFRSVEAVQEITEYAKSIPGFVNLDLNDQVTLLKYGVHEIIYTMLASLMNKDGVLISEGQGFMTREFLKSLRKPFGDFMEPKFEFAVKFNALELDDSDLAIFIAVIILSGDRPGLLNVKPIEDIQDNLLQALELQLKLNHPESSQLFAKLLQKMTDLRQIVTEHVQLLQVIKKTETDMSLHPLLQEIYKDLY
Chain of Myc proto-oncogene protein (Homo sapiens) (P01106 whole entry, looked up, the tested form may be a part): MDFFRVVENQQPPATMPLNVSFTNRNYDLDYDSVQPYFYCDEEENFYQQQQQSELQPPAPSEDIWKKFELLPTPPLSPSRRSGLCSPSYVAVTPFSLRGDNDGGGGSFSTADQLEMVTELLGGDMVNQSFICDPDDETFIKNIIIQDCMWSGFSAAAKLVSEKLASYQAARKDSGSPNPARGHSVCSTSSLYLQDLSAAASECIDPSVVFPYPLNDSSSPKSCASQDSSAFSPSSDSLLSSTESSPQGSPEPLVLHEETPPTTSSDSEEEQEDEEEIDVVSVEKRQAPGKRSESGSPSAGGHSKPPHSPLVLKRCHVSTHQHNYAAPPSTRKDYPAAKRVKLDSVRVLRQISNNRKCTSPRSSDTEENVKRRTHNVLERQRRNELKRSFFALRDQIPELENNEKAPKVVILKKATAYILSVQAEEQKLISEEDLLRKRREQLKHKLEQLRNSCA
Chain of human Retinoic Acid Receptor beta (RARb), RARB (gene 5915) (P10826 whole entry, looked up): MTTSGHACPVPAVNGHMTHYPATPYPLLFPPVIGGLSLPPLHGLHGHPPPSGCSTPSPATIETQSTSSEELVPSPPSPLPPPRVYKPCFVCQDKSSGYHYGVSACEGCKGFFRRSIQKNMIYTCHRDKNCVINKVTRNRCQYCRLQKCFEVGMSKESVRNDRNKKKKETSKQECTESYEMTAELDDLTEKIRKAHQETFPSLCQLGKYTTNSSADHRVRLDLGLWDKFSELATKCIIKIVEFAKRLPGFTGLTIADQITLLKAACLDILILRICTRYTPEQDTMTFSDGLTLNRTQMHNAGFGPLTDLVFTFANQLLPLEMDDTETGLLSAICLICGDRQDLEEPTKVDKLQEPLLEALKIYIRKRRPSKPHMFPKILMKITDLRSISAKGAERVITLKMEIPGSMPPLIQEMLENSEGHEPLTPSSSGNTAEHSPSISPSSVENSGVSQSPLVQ
Chain of human Retinoic Acid Receptor gamma (RARg), RARG (gene 5916) (P13631 whole entry, looked up, the tested form may be a part): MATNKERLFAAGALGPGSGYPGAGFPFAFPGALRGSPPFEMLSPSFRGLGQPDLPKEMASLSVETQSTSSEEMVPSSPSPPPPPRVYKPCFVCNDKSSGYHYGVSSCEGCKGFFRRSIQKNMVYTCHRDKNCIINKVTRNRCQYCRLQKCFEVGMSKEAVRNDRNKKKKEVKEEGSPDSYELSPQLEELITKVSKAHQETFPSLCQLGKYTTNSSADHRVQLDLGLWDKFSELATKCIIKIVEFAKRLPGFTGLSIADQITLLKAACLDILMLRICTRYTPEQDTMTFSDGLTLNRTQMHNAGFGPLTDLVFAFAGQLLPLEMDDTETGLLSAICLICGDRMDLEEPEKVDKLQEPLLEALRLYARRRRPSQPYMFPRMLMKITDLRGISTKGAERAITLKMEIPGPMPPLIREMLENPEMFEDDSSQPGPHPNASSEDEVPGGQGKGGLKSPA
Chain of Nuclear receptor subfamily 1 group I member 2 (Homo sapiens) (O75469 whole entry, looked up, the tested form may be a part): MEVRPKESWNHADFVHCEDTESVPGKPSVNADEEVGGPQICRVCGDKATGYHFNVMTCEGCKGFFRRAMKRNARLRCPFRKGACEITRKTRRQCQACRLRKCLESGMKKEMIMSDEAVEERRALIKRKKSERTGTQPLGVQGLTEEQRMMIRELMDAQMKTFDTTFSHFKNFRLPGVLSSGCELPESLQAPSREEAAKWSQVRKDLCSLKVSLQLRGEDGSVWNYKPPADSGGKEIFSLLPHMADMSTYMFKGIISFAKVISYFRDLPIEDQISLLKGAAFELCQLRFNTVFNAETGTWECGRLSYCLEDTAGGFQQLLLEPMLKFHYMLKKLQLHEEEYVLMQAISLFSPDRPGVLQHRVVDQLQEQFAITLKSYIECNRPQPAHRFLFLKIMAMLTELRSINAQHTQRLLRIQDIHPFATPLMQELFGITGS
Chain of human Peroxisome Proliferator-activated Receptor delta (PPARd), PPARD (gene 5467) (Q03181 whole entry, looked up, the tested form may be a part): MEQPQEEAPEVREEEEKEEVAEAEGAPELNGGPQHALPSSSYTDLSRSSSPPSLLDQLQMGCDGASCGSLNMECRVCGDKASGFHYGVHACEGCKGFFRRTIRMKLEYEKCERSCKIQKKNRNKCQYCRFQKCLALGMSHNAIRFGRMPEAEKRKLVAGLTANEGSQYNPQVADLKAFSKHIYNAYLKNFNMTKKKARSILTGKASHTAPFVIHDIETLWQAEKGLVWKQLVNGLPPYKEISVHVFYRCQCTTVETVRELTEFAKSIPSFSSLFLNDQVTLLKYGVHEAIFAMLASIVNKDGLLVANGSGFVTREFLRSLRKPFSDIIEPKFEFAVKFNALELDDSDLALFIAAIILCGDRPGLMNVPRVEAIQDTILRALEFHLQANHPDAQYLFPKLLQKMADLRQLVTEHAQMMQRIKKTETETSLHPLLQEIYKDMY
Chain of Retinoic acid receptor alpha (Homo sapiens) (P10276 whole entry, looked up, the tested form may be a part): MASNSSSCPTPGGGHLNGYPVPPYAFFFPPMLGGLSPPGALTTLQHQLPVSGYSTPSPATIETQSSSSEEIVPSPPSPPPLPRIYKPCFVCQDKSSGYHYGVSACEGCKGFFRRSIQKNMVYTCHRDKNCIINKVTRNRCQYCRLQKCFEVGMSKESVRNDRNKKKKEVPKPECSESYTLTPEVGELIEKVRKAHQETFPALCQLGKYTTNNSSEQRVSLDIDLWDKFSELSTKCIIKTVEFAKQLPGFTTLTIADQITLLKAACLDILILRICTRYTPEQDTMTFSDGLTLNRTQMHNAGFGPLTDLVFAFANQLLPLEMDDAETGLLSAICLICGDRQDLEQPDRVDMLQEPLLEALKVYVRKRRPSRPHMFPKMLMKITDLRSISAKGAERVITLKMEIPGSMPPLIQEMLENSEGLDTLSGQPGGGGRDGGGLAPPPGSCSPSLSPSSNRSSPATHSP

Regarding `CCn1c2ccccc2c2ccccc21`, the molecule was classed as inactive in experiment [1], in experiment [3], in [4], in experiment [7], in experiment [8] and in experiment [9]. Also, the result in experiment [10], in [11], in experiment [12] and in experiment [14] was inactive. For the same molecule, the AC50 was 152 µM (active) in experiment [2], 157 µM (active) in experiment [5], 100 µM (active) in experiment [6] and 10.3 µM (active) in [13].
Take `COC(F)(C(F)F)C(F)(F)F` (configuration not stated): the result in experiment [1], in experiment [2], in [3], in experiment [4], in experiment [5] and in [6] was inactive. Also, the molecule was classed as inactive in [7], in experiment [15], in [16], in experiment [17], in [9] and in [18]. For the same molecule, the molecule was called inactive in experiment [11], in [19], in experiment [12] and in experiment [13].
As for `CCc1cccc(C)c1N(C(=O)C(=O)O)C(C)COC` (configuration not stated), the outcome in experiment [1], in experiment [2], in experiment [3], in experiment [4], in [5] and in [6] was inactive. In addition, the call in experiment [7], in experiment [8], in experiment [9], in experiment [12] and in experiment [13] was inactive.
Consider `CCCCCCCCn1sc(Cl)c(Cl)c1=O`, for which the result in experiment [1], in [2], in [3], in experiment [4], in [6] and in experiment [8] was inactive. In addition, the outcome in experiment [9] and in [13] was inactive. Moreover, the figures for the AC50 in experiment [5], in [7] and in experiment [12] were 6.58 µM (active), 11.1 µM (active) and 11.1 µM (active), respectively.
Consider `CCOC(=O)CC(=O)C(F)(F)C(F)(F)F`, for which the molecule was classed as inactive in experiment [1], in experiment [2], in experiment [3], in experiment [4], in [5] and in experiment [6]. Moreover, the molecule was called inactive in [7], in [15], in experiment [16], in experiment [17], in experiment [18] and in experiment [19]. For the same molecule, the call in experiment [12], in [13] and in [14] was inactive.
On to `CCN=c1cc2oc3cc(NCC)c(C)cc3c(-c3ccccc3C(=O)OCC)c-2cc1C`, for which the result in experiment [1], in [3], in experiment [4], in experiment [9], in [10] and in experiment [12] was inactive. For the same molecule, the call in experiment [13] was inactive. Moreover, the concentration at half-maximal activity (AC50) is 17.5 µM (active) in experiment [2], 0.132 µM (active) in [5], 7.4 µM (active) in experiment [6] and 1.56 µM (active) in experiment [7].
Take `FC(F)(F)C(F)(F)C(F)(F)C(F)(F)C(F)(F)C(F)(F)CC[Si](Cl)(Cl)Cl`: the result in experiment [1], in [2], in experiment [3], in experiment [4], in experiment [5] and in experiment [6] was inactive. Besides, the outcome in experiment [7], in experiment [15], in [16], in experiment [17], in experiment [18] and in [10] was inactive. The result in experiment [19], in experiment [12], in experiment [13] and in experiment [14] was inactive.
For the molecule `CCC(Cc1c(I)cc(I)c(N)c1I)C(=O)O` (configuration not stated), the call in [1], in experiment [2], in [4], in experiment [6], in experiment [7] and in experiment [9] was inactive. Besides, the molecule was classed as inactive in experiment [13]. Also, the half-maximal activity concentration (AC50) in experiment [3] is 148 µM (active); in experiment [5], 47 µM (active); in experiment [8] it was 35.9 µM (active); in experiment [12], 29.5 µM (active).
Take `CCCCCCCCCCCC(=O)Cl`: the call in experiment [1], in experiment [2], in experiment [3], in [6], in experiment [7] and in [8] was inactive. The molecule was classed as inactive in experiment [13] and in [14]. Moreover, the AC50 was 123 µM (active) in [4], 74.5 µM (active) in experiment [5], 125 µM (active) in experiment [9] and 72.9 µM (active) in [12].
